# According to PubChem BioAssay AID1159580 (chemical genetic matrix, 2015):
# About 2,000 (36%) of roughly 5,500 compounds were called active. Another 18% or so got no clear call; they are omitted. The list shows a part of the results. Unmarked numbers belong to inactive results. Cut-off read from the data, not from the text of the source: active = normalized growth mostly below about 0.91 (no sharp cut-off); inconclusive = no clear call, values can overlap the other calls; inactive = mostly above about 0.92.
# Assay: chemical genetic growth profiling, strain panel (AID 1159580);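 note: tested at 20 µM; growth read once vehicle control cultures reached saturation at 30 °C; 1 = growth at the plate median or of vehicle wells; lower values mean less growth of the strain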
# Conditions: growth OD
smiles,measurement,setting,value
Nc1c2ccccc2nc2ccccc12 (tested in a mixture with another compound),normalized growth,"S. cerevisiae deletion strains, locus YKL009W, strain mrt4, hits give low values",0.811 (active)
same,normalized growth,"S. cerevisiae deletion strains, locus YKL068W, hits give low values",0.969
same,normalized growth,"S. cerevisiae deletion strains, locus YKL085W, strain MDH1 (second series), hits give low values",0.899 (active)
same,normalized growth,"S. cerevisiae deletion strains, locus YKL085W, strain MDH1, hits give low values",0.899 (active)
same,normalized growth,"S. cerevisiae deletion strains, locus YKL160W, strain elf1, hits give low values",0.597 (active)
same,normalized growth,"S. cerevisiae deletion strains, locus YKL190W, strain CNB1, hits give low values",0.717 (active)
same,normalized growth,"S. cerevisiae deletion strains, locus YKR001C, strain vps1, hits give low values",0.292 (active)
same,normalized growth,"S. cerevisiae deletion strains, locus YKR026C, strain gcn3, hits give low values",0.957
same,normalized growth,"S. cerevisiae deletion strains, locus YKR091W, strain srl3, hits give low values",0.95
same,normalized growth,"S. cerevisiae deletion strains, locus YLL001W, strain dnm1, hits give low values",0.603 (active)
same,normalized growth,"S. cerevisiae deletion strains, locus YLL026W, hits give low values",0.707 (active)
same,normalized growth,"S. cerevisiae deletion strains, locus YLL041C, strain sdh2, hits give low values",0.897 (active)
same,normalized growth,"S. cerevisiae deletion strains, locus YLR027C, strain aat2, hits give low values",0.604 (active)
same,normalized growth,"S. cerevisiae deletion strains, locus YLR039C, strain RIC1, hits give low values",0.601 (active)
same,normalized growth,"S. cerevisiae deletion strains, locus YLR058C, strain SHM2, hits give low values",0.538 (active)
same,normalized growth,"S. cerevisiae deletion strains, locus YLR102C, strain apc9, hits give low values",0.943
same,normalized growth,"S. cerevisiae deletion strains, locus YLR113W, strain HOG1, hits give low values",0.506 (active)
same,normalized growth,"S. cerevisiae deletion strains, locus YLR221C, strain rsa3, hits give low values",0.634 (active)
same,normalized growth,"S. cerevisiae deletion strains, locus YLR258W, strain gsy2, hits give low values",0.603 (active)
same,normalized growth,"S. cerevisiae deletion strains, locus YLR262C, strain YPT6 (second series), hits give low values",0.573 (active)
same,normalized growth,"S. cerevisiae deletion strains, locus YLR262C, strain YPT6, hits give low values",0.604 (active)
same,normalized growth,"S. cerevisiae deletion strains, locus YLR268W, strain sec22, hits give low values",0.622 (active)
same,normalized growth,"S. cerevisiae deletion strains, locus YLR320W, strain mms22, hits give low values",0.507 (active)
same,normalized growth,"S. cerevisiae deletion strains, locus YLR330W, strain CHS5, hits give low values",0.826 (active)
same,normalized growth,"S. cerevisiae deletion strains, locus YLR342W, strain FKS1 (second series), hits give low values",0.662 (active)
same,normalized growth,"S. cerevisiae deletion strains, locus YLR342W, strain FKS1, hits give low values",0.945
same,normalized growth,"S. cerevisiae deletion strains, locus YLR357W, strain rsc2, hits give low values",1.11
same,normalized growth,"S. cerevisiae deletion strains, locus YLR370C, strain arc18, hits give low values",0.803 (active)
same,normalized growth,"S. cerevisiae deletion strains, locus YLR371W, strain rom2, hits give low values",0.98
same,normalized growth,"S. cerevisiae deletion strains, locus YLR384C, strain iki3, hits give low values",0.932
same,normalized growth,"S. cerevisiae deletion strains, locus YLR418C, strain cdc73, hits give low values",0.723 (active)
same,normalized growth,"S. cerevisiae deletion strains, locus YML016C, strain PPZ1, hits give low values",0.714 (active)
same,normalized growth,"S. cerevisiae deletion strains, locus YML032C, strain rad52, hits give low values",0.37 (active)
same,normalized growth,"S. cerevisiae deletion strains, locus YML120C, strain ndi1, hits give low values",0.439 (active)
same,normalized growth,"S. cerevisiae deletion strains, locus YML124C, strain tub3, hits give low values",0.84 (active)
same,normalized growth,"S. cerevisiae deletion strains, locus YMR058W, strain fet3, hits give low values",0.69 (active)
same,normalized growth,"S. cerevisiae deletion strains, locus YMR078C, strain ctf18, hits give low values",0.642 (active)
same,normalized growth,"S. cerevisiae deletion strains, locus YMR125W, strain sto1, hits give low values",0.963
same,normalized growth,"S. cerevisiae deletion strains, locus YMR129W, hits give low values",0.844 (active)
same,normalized growth,"S. cerevisiae deletion strains, locus YMR205C, strain PFK2, hits give low values",0.669 (active)
same,normalized growth,"S. cerevisiae deletion strains, locus YMR223W, strain ubp8, hits give low values",0.579 (active)
same,normalized growth,"S. cerevisiae deletion strains, locus YMR231W, strain pep5, hits give low values",0.94
same,normalized growth,"S. cerevisiae deletion strains, locus YMR263W, strain SAP30, hits give low values",0.746 (active)
same,normalized growth,"S. cerevisiae deletion strains, locus YMR307W, strain GAS1, hits give low values",0.806
same,normalized growth,"S. cerevisiae deletion strains, locus YNL067W, strain RPL9B, hits give low values",0.477 (active)
same,normalized growth,"S. cerevisiae deletion strains, locus YNL071W, strain lat1, hits give low values",0.958
same,normalized growth,"S. cerevisiae deletion strains, locus YNL128W, strain TEP1, hits give low values",0.76 (active)
same,normalized growth,"S. cerevisiae deletion strains, locus YNL153C, strain GIM3, hits give low values",0.701 (active)
same,normalized growth,"S. cerevisiae deletion strains, locus YNL183C, strain NPR1, hits give low values",0.483 (active)
same,normalized growth,"S. cerevisiae deletion strains, locus YNL209W, strain ssb2, hits give low values",0.729 (active)
same,normalized growth,"S. cerevisiae deletion strains, locus YNL233W, strain BNI4, hits give low values",0.707 (active)
same,normalized growth,"S. cerevisiae deletion strains, locus YNL248C, strain rpa49, hits give low values",0.599 (active)
same,normalized growth,"S. cerevisiae deletion strains, locus YNL250W, strain rad50, hits give low values",0.782 (active)
same,normalized growth,"S. cerevisiae deletion strains, locus YNL271C, strain bni1, hits give low values",0.891 (active)
same,normalized growth,"S. cerevisiae deletion strains, locus YNL298W, strain CLA4, hits give low values",0.858 (active)
same,normalized growth,"S. cerevisiae deletion strains, locus YNL307C, strain MCK1, hits give low values",0.439 (active)
same,normalized growth,"S. cerevisiae deletion strains, locus YNL322C, strain KRE1 (second series), hits give low values",0.981
same,normalized growth,"S. cerevisiae deletion strains, locus YNL322C, strain KRE1, hits give low values",0.771 (active)
same,normalized growth,"S. cerevisiae deletion strains, locus YNR049C, strain mso1, hits give low values",0.899 (active)
same,normalized growth,"S. cerevisiae deletion strains, locus YNR052C, strain pop2, hits give low values",0.732 (active)
same,normalized growth,"S. cerevisiae deletion strains, locus YOL006C, strain TOP1, hits give low values",0.475 (active)
same,normalized growth,"S. cerevisiae deletion strains, locus YOL012C, strain htz1",2.2 [resistant] (active)
same,normalized growth,"S. cerevisiae deletion strains, locus YOL147C, strain pex11, hits give low values",0.832 (active)
same,normalized growth,"S. cerevisiae deletion strains, locus YOR001W, strain rrp6, hits give low values",0.508 (active)
same,normalized growth,"S. cerevisiae deletion strains, locus YOR061W, strain CKA2, hits give low values",0.744 (active)
same,normalized growth,"S. cerevisiae deletion strains, locus YOR069W, strain VPS5, hits give low values",0.825 (active)
same,normalized growth,"S. cerevisiae deletion strains, locus YOR070C, strain gyp1, hits give low values",0.732 (active)
same,normalized growth,"S. cerevisiae deletion strains, locus YOR080W, strain dia2, hits give low values",0.816 (active)
same,normalized growth,"S. cerevisiae deletion strains, locus YOR083W, strain WHI5, hits give low values",0.56 (active)
same,normalized growth,"S. cerevisiae deletion strains, locus YOR106W, strain vam3, hits give low values",0.529 (active)
same,normalized growth,"S. cerevisiae deletion strains, locus YOR136W, strain idh2, hits give low values",0.866 (active)
same,normalized growth,"S. cerevisiae deletion strains, locus YOR144C, strain elg1, hits give low values",0.766 (active)
same,normalized growth,"S. cerevisiae deletion strains, locus YOR184W, strain ser1, hits give low values",0.535 (active)
same,normalized growth,"S. cerevisiae deletion strains, locus YOR231W, strain MKK1, hits give low values",0.41 (active)
same,normalized growth,"S. cerevisiae deletion strains, locus YOR265W, strain rbl2, hits give low values",0.851 (active)
same,normalized growth,"S. cerevisiae deletion strains, locus YOR270C, strain vph1, hits give low values",0.577 (active)
same,normalized growth,"S. cerevisiae deletion strains, locus YOR290C, strain snf2, hits give low values",0.379 (active)
same,normalized growth,"S. cerevisiae deletion strains, locus YOR316C, strain cot1, hits give low values",0.938
same,normalized growth,"S. cerevisiae deletion strains, locus YPL051W, strain arl3, hits give low values",0.628 (active)
same,normalized growth,"S. cerevisiae deletion strains, locus YPL055C, strain LGE1, hits give low values",0.572 (active)
same,normalized growth,"S. cerevisiae deletion strains, locus YPL078C, strain atp4, hits give low values",0.727 (active)
same,normalized growth,"S. cerevisiae deletion strains, locus YPL106C, strain sse1, hits give low values",0.779 (active)
same,normalized growth,"S. cerevisiae deletion strains, locus YPL240C, strain hsp82, hits give low values",0.618 (active)
same,normalized growth,"S. cerevisiae deletion strains, locus YPL241C, strain CIN2, hits give low values",0.935
same,normalized growth,"S. cerevisiae deletion strains, locus YPL256C, strain CLN2, hits give low values",0.499 (active)
same,normalized growth,"S. cerevisiae deletion strains, locus YPR119W, strain clb2, hits give low values",0.85 (active)
same,normalized growth,"S. cerevisiae deletion strains, locus YPR141C, strain kar3, hits give low values",1
same,normalized growth,"S. cerevisiae deletion strains, locus YPR163C, strain tif3, hits give low values",0.964
same,normalized growth,"S. cerevisiae deletion strains, locus YPR167C, strain met16, hits give low values",0.699 (active)
same,normalized growth,"S. cerevisiae deletion strains, strain wtn01, hits give low values",0.549 (active)
same,normalized growth,"S. cerevisiae strains, strain wild type, hits give low values",0.698 (active)
